Records with an inconclusive call do not appear. Where a call stands in place of a potency, no number is given. Values without a mark were called inactive. Calls of active or inactive are those of the source. The call rests on the fitted dose curve; in most records, active means well fitted curve in the direction sought with a large enough effect; inconclusive means small, poorly fitted or top-dose-only effect, or another doubt; inactive means no such curve, though single readings can be large; an effect the other way counts as inactive or inconclusive.
Tests used:
[1] = molecular target: Rap guanine nucleotide exchange factor 3 (Homo sapiens) (UniProt O95398); experiment: Confirmatory qHTS for antagonist of cAMP-regulated guanine nucleotide exchange factor 3 (EPAC1) (AID 1645880); conditions: EPAC1 Rap1B-BODIPY-GDP exchange, fluorescence; activity, negative = inhibition: at 115 µM (top of the series); further: nearly all actives have a fitted effect of over 55% in size; further: potency means the concentration at half of the fitted maximal effect
In short: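 Nucleotide exchange uses 100 nM EPAC1, 250 nM RAP1B-BODIPY-GDP and 50 uM GDP, with compounds in a concentration-titration series. After 5 min at room temperature, fluorescence (480 nm ex/540 nm em) is read every 5 min for 30 min. Data are normalized to control ATA and DMSO.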

[2] = molecular target: Rap guanine nucleotide exchange factor 4 (Homo sapiens) (UniProt Q8WZA2); experiment: Confirmatory qHTS for agonist of cAMP-regulated guanine nucleotide exchange factor 4 (EPAC2) (AID 1645884);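 further: nucleotide exchange releases bodipy-GDP from Rap1 and this lowers its fluorescence; nearly all actives have a fitted effect of over 65% in size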; further: potency means the concentration at half of the fitted maximal effect
[3] = molecular target: Rap guanine nucleotide exchange factor 4 (Homo sapiens) (UniProt Q8WZA2); experiment: Confirmatory qHTS for antagonist of cAMP-regulated guanine nucleotide exchange factor 4 (EPAC2) (AID 1645885); further: nearly all actives have a fitted effect of over 25% in size; further: potency means the concentration at half of the fitted maximal effect
[4] = molecular target: Rap guanine nucleotide exchange factor 3 (Homo sapiens) (UniProt O95398); experiment: Counterscreen qHTS for antagonist of cAMP-regulated guanine nucleotide exchange factor 3 (EPAC1) (AID 1645888);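 further: fluorescence loss as bound BODIPY-GDP is released from Rap1B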
In short: (§1)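 Rap1B-BODIPY-GDP 250 nM + GDP 50 uM; cpds 7-pt, final 9.74 nM–152 uM (activator mode) or from 7.32 nM upwards (inhibitor mode); RT; FI 480/540 nm at 5 and 30 min, then ± cAMP, reread.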

[5] = molecular target: Rap guanine nucleotide exchange factor 3 (Homo sapiens) (UniProt O95398); experiment: Counterscreen qHTS for agonist of cAMP-regulated guanine nucleotide exchange factor 3 (EPAC1) (AID 1645889); further: nearly all actives have a fitted effect of over 40% in size
In short: as §1

Rap guanine nucleotide exchange factor 3 (Homo sapiens), sequence (O95398 whole entry, looked up): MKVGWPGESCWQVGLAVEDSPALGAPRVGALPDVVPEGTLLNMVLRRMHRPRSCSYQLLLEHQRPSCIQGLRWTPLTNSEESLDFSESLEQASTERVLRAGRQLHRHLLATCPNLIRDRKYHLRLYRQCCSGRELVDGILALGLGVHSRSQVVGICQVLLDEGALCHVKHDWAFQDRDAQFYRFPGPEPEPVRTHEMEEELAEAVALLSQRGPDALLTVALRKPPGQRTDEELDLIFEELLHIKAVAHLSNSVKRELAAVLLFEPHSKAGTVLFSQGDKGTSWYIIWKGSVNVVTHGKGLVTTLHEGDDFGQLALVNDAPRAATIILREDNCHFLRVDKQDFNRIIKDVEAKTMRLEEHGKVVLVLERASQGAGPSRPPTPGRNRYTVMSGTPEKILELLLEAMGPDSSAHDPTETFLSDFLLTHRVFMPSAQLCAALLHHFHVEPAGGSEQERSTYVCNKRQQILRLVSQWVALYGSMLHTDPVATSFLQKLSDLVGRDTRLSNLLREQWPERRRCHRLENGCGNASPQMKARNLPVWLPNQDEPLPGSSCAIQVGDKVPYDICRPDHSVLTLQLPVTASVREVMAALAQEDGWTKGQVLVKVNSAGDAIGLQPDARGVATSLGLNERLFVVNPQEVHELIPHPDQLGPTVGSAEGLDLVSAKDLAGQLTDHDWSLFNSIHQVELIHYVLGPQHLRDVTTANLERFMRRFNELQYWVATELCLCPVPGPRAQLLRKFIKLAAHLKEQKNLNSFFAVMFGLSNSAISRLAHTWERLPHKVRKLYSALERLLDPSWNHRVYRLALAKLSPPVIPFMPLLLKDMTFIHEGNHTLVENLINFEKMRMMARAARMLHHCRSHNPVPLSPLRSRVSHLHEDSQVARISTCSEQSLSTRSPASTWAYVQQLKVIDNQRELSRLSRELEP
Rap guanine nucleotide exchange factor 4 (Homo sapiens), sequence (Q8WZA2 whole entry, looked up): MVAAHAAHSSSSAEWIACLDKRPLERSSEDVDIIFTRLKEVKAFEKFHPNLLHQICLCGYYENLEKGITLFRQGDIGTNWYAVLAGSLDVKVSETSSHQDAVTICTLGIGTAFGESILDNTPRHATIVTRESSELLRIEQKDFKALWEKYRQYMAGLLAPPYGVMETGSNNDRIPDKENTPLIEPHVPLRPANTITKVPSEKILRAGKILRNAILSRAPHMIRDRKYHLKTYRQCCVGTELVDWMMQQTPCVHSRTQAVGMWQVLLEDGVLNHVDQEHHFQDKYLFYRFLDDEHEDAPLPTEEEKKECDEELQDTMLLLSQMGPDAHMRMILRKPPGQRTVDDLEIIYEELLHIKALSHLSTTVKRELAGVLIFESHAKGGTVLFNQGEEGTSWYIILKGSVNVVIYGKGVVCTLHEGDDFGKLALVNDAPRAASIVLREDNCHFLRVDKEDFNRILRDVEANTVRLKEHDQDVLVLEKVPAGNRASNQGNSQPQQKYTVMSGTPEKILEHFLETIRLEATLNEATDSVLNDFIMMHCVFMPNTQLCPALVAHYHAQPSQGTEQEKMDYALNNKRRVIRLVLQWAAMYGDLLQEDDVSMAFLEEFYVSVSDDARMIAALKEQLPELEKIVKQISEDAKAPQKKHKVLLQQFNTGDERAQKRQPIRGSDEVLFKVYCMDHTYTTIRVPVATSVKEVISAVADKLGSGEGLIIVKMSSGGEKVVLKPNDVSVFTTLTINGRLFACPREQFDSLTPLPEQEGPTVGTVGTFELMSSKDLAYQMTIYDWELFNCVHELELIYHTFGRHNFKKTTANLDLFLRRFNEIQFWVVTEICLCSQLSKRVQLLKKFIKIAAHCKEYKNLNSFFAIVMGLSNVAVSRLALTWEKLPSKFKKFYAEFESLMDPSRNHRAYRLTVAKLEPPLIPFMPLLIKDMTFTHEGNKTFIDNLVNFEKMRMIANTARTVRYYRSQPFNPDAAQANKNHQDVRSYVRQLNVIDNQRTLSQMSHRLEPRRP

For `Cc1ccc(Nc2cc(C)nc3c(C)ccc([N+](=O)[O-])c23)cc1`, the Potency [1] was “inactive”, the activation [2] was 6.25% [at 17.1 µM, percent relative to cAMP agonist control] and the Potency [3] was “inactive”. The activity change, negative = inhibition [4] was 4.53% [at 30.8 µM].

With `COC(=O)c1cc2sc(Cl)cc2n1Cc1cc(C)ccc1C` the Potency [1] was “inactive”, the Potency [2] was “inactive” and the Potency [3] was “inactive”. The Potency [4] was “inactive”.

`COC(=O)C1=CN(C(C)c2ccccc2)C=C(C(=O)OC)C1c1cc(OC)c(OC)c(OC)c1` (stereo unspecified) was tested, and the Potency [1] was “inactive”, the Potency [2] was “inactive” and the Potency [3] was 26.9 µM (active). For the same compound, the Potency [4] was “inactive”.

For `CC(C)(C)C1CCc2c(sc(NC(=O)CCC(=O)O)c2C(=O)Nc2ccccc2C(F)(F)F)C1` (stereo unspecified), the Potency [1] was 42.6 µM (active), the Potency [2] was “inactive” and the Potency [3] was “inactive”.

With `Oc1c(C(c2ccccc2)N2CCN(c3ccccc3)CC2)sc2nc(-c3ccco3)nn12` (stereo unspecified) the Potency [1] was “inactive”, the Potency [2] was “inactive” and the Potency [3] was “inactive”. For the same compound, the Potency [4] was “inactive”.

With `CCCN1C(=O)S/C(=C/c2ccc(N3CCOCC3)o2)C1=O` the Potency [1] was “inactive”, the Potency [2] was 112 µM (active) and the Potency [3] was 67.5 µM (active). For the same compound, the Potency [4] was “inactive”.

With `CC1CCN(c2ccc3c(c2)S(=O)(=O)c2cccc(C(=O)NCc4cccc(F)c4)c2C3=O)CC1` the Potency [1] was “inactive”, the Potency [2] was 112 µM (active) and the Potency [3] was “inactive”. For the same compound, the Potency [4] was “inactive”.

In the case of `Nc1c(C(=O)C2CC2)sc2nc(-c3cccs3)cc(C(F)(F)F)c12`, the Potency [1] is reported as “inactive”, the Potency [2] is reported as 100 µM (active) and the Potency [3] is reported as 75.7 µM (active). The Potency [4] was “inactive”.

With `O=C1c2cccc3c(N4CCCCC4)ccc(c23)C(=O)N1c1ccccc1O` the Potency [1] was “inactive”, the activation [2] was 13.2% [at 17.1 µM, percent relative to cAMP agonist control] and the Potency [3] was “inactive”. The activity change, negative = inhibition [4] was -4.8% [at 30.8 µM].

With `COC(=O)c1cc(C(=O)c2ccc(Cl)cc2)n2c(=O)/c(=C\N(C)C)sc12` the Potency [1] was “inactive”, the Potency [2] was 100 µM (active) and the Potency [3] was “inactive”.

In the case of `O=c1[nH]c2ccccc2nc1/C=C(\O)c1cccs1`, the Potency [1] is reported as “inactive”, the activation [2] is reported as 1.73% [at 17.1 µM, percent relative to cAMP agonist control] and the Potency [3] is reported as “inactive”. The activity change, negative = inhibition [4] was -7.08% [at 30.8 µM].

`CCN(CC)c1ccc2cc(C(N)=O)c(=N)oc2c1` was tested, and the Potency [1] was “inactive”, the activation [2] was 2.03% [at 17.1 µM, percent relative to cAMP agonist control] and the Potency [3] was “inactive”. It also gave an activity change, negative = inhibition [4] of -1.22% [at 30.8 µM].

`N=C1SC(c2ccccc2)C(=O)N1c1ncc(Cc2ccccc2Cl)s1` (stereo unspecified) was tested, and the Potency [1] was “inactive”, the Potency [2] was “inactive” and the Potency [3] was “inactive”. The Potency [4] was “inactive”.

In the case of `CCc1cccc(CC)c1N1C(=O)C2=C(SCCCS2)C1=O`, the Potency [1] is reported as “inactive”, the Potency [2] is reported as 112 µM (active) and the Potency [3] is reported as “inactive”. The Potency [4] was “inactive”.

`COC(=O)CC(NC(=S)NC(=O)c1ccccc1)c1ccc(Br)cc1` (stereo unspecified) was tested, and the Potency [1] was “inactive”, the Potency [2] was “inactive” and the Potency [3] was “inactive”. For the same compound, the Potency [4] was “inactive”.

For `CC(OC(=O)/C(C#N)=C/c1ccc(N(C)C)cc1)C(=O)N(C)Cc1ccccc1` (stereo unspecified), the Potency [1] was “inactive”, the activation [2] was 3.68% [at 17.1 µM, percent relative to cAMP agonist control] and the Potency [3] was “inactive”. The activity change, negative = inhibition [4] was -0.358% [at 30.8 µM].

`CCOC(=O)C1CCCN(c2c(C(=O)c3ccccc3)cnc3ccc(OC)cc23)C1` (stereo unspecified) was tested, and the Potency [1] was “inactive”, the activation [2] was 6.11% [at 17.1 µM, percent relative to cAMP agonist control] and the Potency [3] was “inactive”. For the same compound, the activity change, negative = inhibition [4] was 19.5% [at 30.8 µM].

For `CNC(=O)N(C1=NCC(C)(C)S1)c1ccc(F)c(Cl)c1`, the Potency [1] was “inactive”, the Potency [2] was “inactive” and the Potency [3] was “inactive”. For the same compound, the Potency [4] was “inactive”.

`Cc1cccc(-n2c(N)c(-c3nc4ccccc4n3C)c3nc4ccccc4nc32)c1` was tested, and the Potency [1] was “inactive”, the activation [2] was 17.4% [at 17.1 µM, percent relative to cAMP agonist control] and the Potency [3] was “inactive”. It also gave an activity change, negative = inhibition [4] of -16.7% [at 30.8 µM].

With `CCOc1ccc(CCN2C(=O)C(=O)N([C@@H](CC(C)C)CN3CCC[C@@H]3CN3C(=O)C(=O)NC[C@@H]3Cc3ccccc3)C[C@@H]2CC(C)C)cc1` the Potency [1] was “inactive”, the Potency [2] was “inactive” and the Potency [3] was 0.0953 µM (active). For the same compound, the Potency [4] was “inactive”.

`Cc1cccc(NCc2cccc3ccccc23)n1` was tested, and the Potency [1] was “inactive”, the activation [2] was 4.47% [at 17.1 µM, percent relative to cAMP agonist control] and the Potency [3] was “inactive”. The activity change, negative = inhibition [4] was -11.4% [at 30.8 µM].

In the case of `CCN1CCN(Cc2c(O)ccc3c2O/C(=C\C=C\c2ccccc2OC)C3=O)CC1`, the Potency [1] is reported as “inactive”, the activation [2] is reported as 5.66% [at 17.1 µM, percent relative to cAMP agonist control] and the Potency [3] is reported as “inactive”.

For `CN1CCS/C1=C\C=C1/SC(=S)N(CC(=O)O)C1=O`, the Potency [1] was “inactive”, the Potency [2] was 79.4 µM (active) and the Potency [3] was “inactive”. The Potency [4] was “inactive”.

With `CC(/C=C/c1ccc(N(C)C)cc1)=N\N=C1\NC(=O)CC(C(=O)Nc2ccccc2)S1` (stereo unspecified) the Potency [1] was “inactive”, the activation [2] was 10% [at 17.1 µM, percent relative to cAMP agonist control] and the Potency [3] was “inactive”. The activity change, negative = inhibition [4] was -3.02% [at 30.8 µM].

For `O=C(COc1cccc(OC(F)F)c1)Nc1ccc(SC(F)F)cc1`, the Potency [1] was “inactive”, the activation [2] was 9.08% [at 17.1 µM, percent relative to cAMP agonist control] and the Potency [3] was “inactive”. For the same compound, the activity change, negative = inhibition [4] was 8.28% [at 30.8 µM].

With `O=C(O)c1ccccc1NS(=O)(=O)c1ccc(NN=Cc2cccc(Cl)c2)c([N+](=O)[O-])c1` the Potency [1] was 75.7 µM (active), the Potency [2] was “inactive” and the Potency [3] was “inactive”.

With `C=CCN1C(=O)c2cccc3c(N4CCCCC4)ccc(c23)C1=O` the Potency [1] was “inactive”, the Potency [2] was 112 µM (active) and the Potency [3] was “inactive”. The Potency [4] was “inactive”.

`CCOC(=O)/C(C#N)=C/c1ccc(N2CCN(Cc3ccccc3)CC2)cc1` was tested, and the Potency [1] was “inactive”, the activation [2] was 10.3% [at 17.1 µM, percent relative to cAMP agonist control] and the Potency [3] was “inactive”. For the same compound, the activity change, negative = inhibition [4] was 16.8% [at 30.8 µM].

In the case of `O=C1/C(=C/C=C/c2ccccc2)Oc2c1ccc(O)c2CN1CCN(CCO)CC1`, the Potency [1] is reported as “inactive”, the activation [2] is reported as 17.5% [at 17.1 µM, percent relative to cAMP agonist control] and the Potency [3] is reported as “inactive”. It also gave an activity change, negative = inhibition [4] of 31.1% [at 30.8 µM].

For `COc1ccc(Cl)cc1NC(=O)CN(C)C(C)C(=O)NC(=O)NC1CCCCC1` (stereo unspecified), the Potency [1] was “inactive”, the Potency [2] was “inactive” and the Potency [3] was “inactive”. The Potency [4] was “inactive”.

With `COC(=O)c1cc(NC(=O)c2ccccc2)c(=O)oc1C/C=N\OCc1ccc(Cl)cc1Cl` the Potency [1] was “inactive”, the activation [2] was -1.43% [at 17.1 µM, percent relative to cAMP agonist control] and the Potency [3] was “inactive”. It also gave an activity change, negative = inhibition [4] of -10.8% [at 30.8 µM] and an activation [5] of 26% [at 30.8 µM].

In the case of `O=C(Cn1c(=O)n(-c2ccccc2)c(=O)c2c3c(sc21)CCC3)c1ccc(Br)cc1`, the Potency [1] is reported as “inactive”, the Potency [2] is reported as “inactive” and the Potency [3] is reported as “inactive”. For the same compound, the Potency [4] was “inactive” and the Potency [5] was “inactive”.
